# In article PMC7862700, “An all-to-all approach to the identification of sequence-specific readers for epigenetic DNA modifications on cytosine”:
# What was measured:
# Experiment in all cases: DAPPL (digital affinity profiling via proximity ligation, sequencing); 10 mM Tris-HCl pH 7.5, 50 mM NaCl, 1 mM DTT, 4% glycerol, room temperature, 30 min; GST-TFs on glutathione beads, 16-mer random dsDNA library, 0.1% formaldehyde crosslink after washing; high values mean tight binding
# Settings in all cases: protein: recombinant; tags: N-terminal GST; dsDNA, one strand shown
# FLI1 = target: T1, FLI1 (Homo sapiens, UniProt Q01543 1-452)
# T1 sequence: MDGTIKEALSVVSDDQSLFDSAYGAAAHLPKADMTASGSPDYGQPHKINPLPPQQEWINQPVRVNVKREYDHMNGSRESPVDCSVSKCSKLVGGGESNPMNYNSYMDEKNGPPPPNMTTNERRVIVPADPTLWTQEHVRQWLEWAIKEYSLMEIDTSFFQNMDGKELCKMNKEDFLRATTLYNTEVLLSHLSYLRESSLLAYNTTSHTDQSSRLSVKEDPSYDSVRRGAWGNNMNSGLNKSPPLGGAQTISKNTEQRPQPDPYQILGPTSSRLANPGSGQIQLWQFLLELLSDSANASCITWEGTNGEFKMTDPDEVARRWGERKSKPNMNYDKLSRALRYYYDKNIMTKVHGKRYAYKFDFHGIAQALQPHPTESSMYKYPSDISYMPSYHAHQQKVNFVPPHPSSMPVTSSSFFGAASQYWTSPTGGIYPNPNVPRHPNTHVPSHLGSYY
# Procedure, shortened: (§1)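 Binding signal is each hexamer's read frequency for a factor divided by its frequency in the tag-only sample. The factors were GST-fused human transcription factors from yeast, captured on glutathione beads, DNA-barcoded and pooled with that sample. Pools were incubated with 200 nmole of a random double-stranded 16-mer DNA library in Tris/NaCl/DTT/glycerol buffer at room temperature for 30 min, then washed, crosslinked with 0.1% formaldehyde, proximity-ligated with BsaI/T4 ligase (1 h, 37 °C), PCR-amplified and sequenced on an Illumina NextSeq500.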
# ELK1 = target: T2, ELK1 (Homo sapiens, UniProt P19419 1-428)
# T2 sequence: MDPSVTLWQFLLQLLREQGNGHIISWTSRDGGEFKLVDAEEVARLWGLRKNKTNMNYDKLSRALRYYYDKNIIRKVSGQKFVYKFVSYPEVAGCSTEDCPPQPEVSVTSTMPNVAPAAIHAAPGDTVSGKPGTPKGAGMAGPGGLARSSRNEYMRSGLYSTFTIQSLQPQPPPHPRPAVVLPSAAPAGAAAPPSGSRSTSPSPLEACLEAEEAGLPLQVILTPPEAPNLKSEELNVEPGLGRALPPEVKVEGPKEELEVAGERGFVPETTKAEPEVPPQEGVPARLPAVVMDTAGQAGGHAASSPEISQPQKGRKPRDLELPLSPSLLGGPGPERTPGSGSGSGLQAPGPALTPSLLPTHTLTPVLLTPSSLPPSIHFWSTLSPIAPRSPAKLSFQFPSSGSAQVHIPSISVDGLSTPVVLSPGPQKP
# Procedure, shortened: as §1
# GABPA = target: T3, GABPA (Homo sapiens, UniProt Q06546 1-454)
# T3 sequence: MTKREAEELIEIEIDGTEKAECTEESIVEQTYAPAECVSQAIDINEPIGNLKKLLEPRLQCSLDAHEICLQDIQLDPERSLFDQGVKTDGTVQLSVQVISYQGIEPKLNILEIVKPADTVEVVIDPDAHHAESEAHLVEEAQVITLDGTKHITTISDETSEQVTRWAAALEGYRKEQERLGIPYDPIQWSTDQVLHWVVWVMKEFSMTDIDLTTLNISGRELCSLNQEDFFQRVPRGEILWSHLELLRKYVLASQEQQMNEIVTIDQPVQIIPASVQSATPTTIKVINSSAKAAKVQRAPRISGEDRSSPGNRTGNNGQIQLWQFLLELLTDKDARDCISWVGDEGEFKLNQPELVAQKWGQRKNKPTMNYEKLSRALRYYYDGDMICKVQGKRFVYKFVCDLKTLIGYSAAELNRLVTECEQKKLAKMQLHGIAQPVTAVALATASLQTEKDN
# Procedure, shortened: as §1
# ERG = target: T4, ERG (Homo sapiens, UniProt P11308 1-479)
# T4 sequence: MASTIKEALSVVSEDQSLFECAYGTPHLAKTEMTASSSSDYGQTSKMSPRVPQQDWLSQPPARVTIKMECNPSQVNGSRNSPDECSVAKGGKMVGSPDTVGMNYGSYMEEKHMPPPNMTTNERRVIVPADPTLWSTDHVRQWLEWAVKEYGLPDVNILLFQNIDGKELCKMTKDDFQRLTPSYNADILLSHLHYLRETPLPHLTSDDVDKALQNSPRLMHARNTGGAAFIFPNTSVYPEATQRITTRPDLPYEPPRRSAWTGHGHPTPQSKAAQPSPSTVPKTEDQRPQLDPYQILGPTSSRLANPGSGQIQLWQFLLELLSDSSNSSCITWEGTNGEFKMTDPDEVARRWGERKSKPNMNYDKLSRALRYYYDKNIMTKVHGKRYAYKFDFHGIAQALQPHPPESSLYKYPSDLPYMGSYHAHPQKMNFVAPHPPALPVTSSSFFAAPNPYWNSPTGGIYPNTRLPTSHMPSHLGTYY
# Procedure, shortened: as §1
# ELF1 = ELF1 (Homo sapiens, UniProt P32519 1-619)
# Chain of ELF1 (P32519 whole entry): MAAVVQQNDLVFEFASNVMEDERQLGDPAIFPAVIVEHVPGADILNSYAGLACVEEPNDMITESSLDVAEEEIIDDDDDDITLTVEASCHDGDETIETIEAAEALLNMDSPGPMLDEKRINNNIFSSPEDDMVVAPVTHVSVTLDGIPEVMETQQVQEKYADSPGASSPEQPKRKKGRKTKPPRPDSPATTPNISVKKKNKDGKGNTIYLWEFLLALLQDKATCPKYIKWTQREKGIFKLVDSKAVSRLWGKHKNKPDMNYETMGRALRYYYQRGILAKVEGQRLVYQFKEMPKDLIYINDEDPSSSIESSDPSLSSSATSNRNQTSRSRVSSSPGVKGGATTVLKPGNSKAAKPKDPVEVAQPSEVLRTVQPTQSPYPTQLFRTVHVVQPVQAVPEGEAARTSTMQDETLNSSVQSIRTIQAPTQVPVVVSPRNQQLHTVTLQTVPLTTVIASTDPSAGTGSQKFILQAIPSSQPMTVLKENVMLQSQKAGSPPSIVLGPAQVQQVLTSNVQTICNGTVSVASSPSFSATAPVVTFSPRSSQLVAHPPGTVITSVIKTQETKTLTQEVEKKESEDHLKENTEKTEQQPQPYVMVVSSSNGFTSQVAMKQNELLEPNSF
# Procedure, shortened: as §1
# EHF = target: T5, EHF (Homo sapiens, UniProt Q9NZC4 1-300)
# T5 sequence: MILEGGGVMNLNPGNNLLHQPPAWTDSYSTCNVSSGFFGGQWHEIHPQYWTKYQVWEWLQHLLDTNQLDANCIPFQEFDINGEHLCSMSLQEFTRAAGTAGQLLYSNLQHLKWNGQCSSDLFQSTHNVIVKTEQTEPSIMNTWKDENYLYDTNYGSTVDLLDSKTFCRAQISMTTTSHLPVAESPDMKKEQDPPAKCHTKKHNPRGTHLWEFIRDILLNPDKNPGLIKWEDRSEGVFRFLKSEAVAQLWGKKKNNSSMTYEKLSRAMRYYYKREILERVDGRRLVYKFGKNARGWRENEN
# Procedure, shortened: as §1
# SPI1 = SPI1 (Homo sapiens, UniProt P17947 1-270)
# Procedure, shortened: as §1
# SPIB = SPIB (Homo sapiens, UniProt Q01892 1-262)
# Chain of SPIB (Q01892 whole entry): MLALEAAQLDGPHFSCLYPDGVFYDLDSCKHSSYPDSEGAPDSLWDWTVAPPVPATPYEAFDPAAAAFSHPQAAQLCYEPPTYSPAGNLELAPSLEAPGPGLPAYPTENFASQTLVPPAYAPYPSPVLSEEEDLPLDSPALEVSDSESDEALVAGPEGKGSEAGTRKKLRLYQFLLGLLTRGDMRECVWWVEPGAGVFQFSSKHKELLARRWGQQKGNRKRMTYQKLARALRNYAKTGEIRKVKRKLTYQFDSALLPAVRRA
# Procedure, shortened: as §1
# FEV = target: T6, FEV (Homo sapiens, UniProt Q99581 1-238)
# T6 sequence: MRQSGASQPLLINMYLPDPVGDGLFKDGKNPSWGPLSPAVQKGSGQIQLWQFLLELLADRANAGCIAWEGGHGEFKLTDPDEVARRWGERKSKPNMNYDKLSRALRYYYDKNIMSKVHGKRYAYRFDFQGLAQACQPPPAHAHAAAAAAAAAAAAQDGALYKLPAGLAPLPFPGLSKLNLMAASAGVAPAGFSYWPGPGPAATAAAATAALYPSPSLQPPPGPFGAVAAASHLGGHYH
# Procedure, shortened: as §1
# ETV5 = ETV5 (Homo sapiens, UniProt P41161 1-510)
# Chain of ETV5 (P41161 whole entry): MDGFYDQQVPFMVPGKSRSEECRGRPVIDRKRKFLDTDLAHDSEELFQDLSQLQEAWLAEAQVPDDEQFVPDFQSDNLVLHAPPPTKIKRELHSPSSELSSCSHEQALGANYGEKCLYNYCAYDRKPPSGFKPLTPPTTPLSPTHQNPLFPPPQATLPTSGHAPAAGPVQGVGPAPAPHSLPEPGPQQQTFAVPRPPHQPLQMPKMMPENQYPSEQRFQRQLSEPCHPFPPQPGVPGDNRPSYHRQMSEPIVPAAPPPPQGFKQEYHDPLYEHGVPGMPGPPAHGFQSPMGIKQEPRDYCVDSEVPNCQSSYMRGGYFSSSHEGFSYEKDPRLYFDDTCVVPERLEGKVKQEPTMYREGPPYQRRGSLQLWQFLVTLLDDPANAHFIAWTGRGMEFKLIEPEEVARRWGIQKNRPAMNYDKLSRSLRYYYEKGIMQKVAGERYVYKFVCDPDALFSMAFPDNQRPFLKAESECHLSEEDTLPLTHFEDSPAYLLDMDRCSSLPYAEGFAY
# Procedure, shortened: as §1
sequence,measurement,setting,value
ACCATT,binding signal,FLI1,"1.22 fold enrichment (6-mer frequency, TF over GST control)"
same,binding signal,ELK1,"1.11 fold enrichment (6-mer frequency, TF over GST control)"
same,binding signal,GABPA,"1.1 fold enrichment (6-mer frequency, TF over GST control)"
same,binding signal,ERG,"1.12 fold enrichment (6-mer frequency, TF over GST control)"
same,binding signal,ELF1,"1.1 fold enrichment (6-mer frequency, TF over GST control)"
same,binding signal,EHF,"1.11 fold enrichment (6-mer frequency, TF over GST control)"
same,binding signal,SPI1,"1.16 fold enrichment (6-mer frequency, TF over GST control)"
same,binding signal,SPIB,"1.11 fold enrichment (6-mer frequency, TF over GST control)"
same,binding signal,FEV,"1.15 fold enrichment (6-mer frequency, TF over GST control)"
same,binding signal,ETV5,"1.08 fold enrichment (6-mer frequency, TF over GST control)"
